Bioassay records (PubChem)
This is one part of a sample in which hits are shown more often than they occur.
14-3-3g Raf = modulators of 14-3-3 gamma protein binding, primary screen, biochemical, fluorescence polarization | 14-3-3 protein gamma (Homo sapiens), P61981 | FP, 14-3-3gamma / TMR-pS259-Raf peptide binding | inhibition, % at 40 µM | hit rate 0.19% among 160,000 | AID 422, 2006; in the data active = inhibition above about 30%;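 also: 0% = protein plus tracer without compound and 100% = blank with tracer alone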
Target sequence (P61981 whole entry, looked up): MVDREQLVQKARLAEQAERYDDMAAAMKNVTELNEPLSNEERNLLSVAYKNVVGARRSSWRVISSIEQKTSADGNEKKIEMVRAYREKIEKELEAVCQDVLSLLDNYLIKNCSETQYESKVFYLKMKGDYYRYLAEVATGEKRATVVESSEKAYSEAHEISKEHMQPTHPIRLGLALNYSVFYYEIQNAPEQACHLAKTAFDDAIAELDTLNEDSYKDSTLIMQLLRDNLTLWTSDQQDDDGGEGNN
Active calls of the source: *; + = active, no number.

SMILES	14-3-3g Raf
CNc1cc(Nc2ccc(C)cc2)c2c3c(onc13)-c1ccccc1C2=O	-89.4
COc1ccc(OC)c(C=Cc2ccc3cccc(O)c3n2)c1	-3.9
CC(C)C1=CC23CCC4C(C)(C(=O)O)CCCC4(C)C2CC1C1C(=O)N(c2ccc(O)cc2)C(=O)C13 (stereo not drawn)	-24.2
O=C(Nc1cccnc1)c1cccnc1	0.5
Cc1cc(OCc2nc(-c3nonc3N)no2)ccc1Cl	-3.1
Cc1ccc(N2N=C(c3ccccc3)CC2c2ccccc2)cc1 (stereo not drawn)	-8.5
CCCCc1ccc(NC(=O)c2cc3c(=O)n4ccccc4nc3s2)cc1	-8.3
C=CCN(CC=C)C(=O)C[n+]1ccc(C(N)=O)cc1	40.0*
CC(OC(=O)c1cccs1)C(=O)NCc1ccccc1 (stereo not drawn)	-4.3
CC1CCCN(c2cc(NCCCC(=O)O)c3c4c(onc24)-c2ccccc2C3=O)C1 (stereo not drawn)	51.3*
N#Cc1ccc(Cn2c(=O)c(C#N)c3n(c2=O)CCC3)cc1	-11.8
Cc1ccc2cc3cc(C(=O)NC4CCN(Cc5ccccc5)CC4)oc3nc2c1	-13.2
COc1ccc(NC(=O)c2cc3c(CO)cnc(C)c3oc2=Nc2ccc(OC(F)(F)F)cc2)c(OC)c1	-2.4
CC1=NN(C(=O)c2ccc(Cl)cc2)C(O)(c2cccc([N+](=O)[O-])c2)C1 (stereo not drawn)	-4.1
COc1cccc(Oc2cc([N+](=O)[O-])cc3c2C(=O)Nc2ccccc2O3)c1	60.8*
Cc1ccccc1-n1c(SCc2ccccc2)nnc1-c1cccnc1	1.3
CCCCSc1nnc2c(n1)OC(c1ccccc1)Nc1ccccc1-2 (stereo not drawn)	-2.7
O=C(O)CSc1nnc2c(n1)OC1(CCCC1)Nc1ccccc1-2	-4.0
Nc1ccc(C(=O)Nc2ccc(N)cc2N)cc1	-32.8
Cc1cc(C)c(NC(=O)Cn2c(=O)n(Cc3ccco3)c(=O)c3ccccc32)c(C)c1	-0.7
CC1CCN(C(=O)c2c[nH]c3ccc(S(=O)(=O)N4CCCCC4c4cccnc4)cc3c2=O)CC1 (stereo not drawn)	-1.1
CC1(C)N=C(N)N=C(N)N1c1ccc(F)cc1F	5.6
Cc1nc(N=Nc2ccc(S(=O)(=O)O)cc2S(=O)(=O)O)c(COP(=O)(O)O)c(C=O)c1O	35.2*
CC1CCC2C(=O)N(c3ccc(N(C)C4CCCCC4)c([N+](=O)[O-])c3)C(=O)C2C1 (stereo not drawn)	-1.4
O=C1C(Cl)=C(NC2CCCCC2)C(=O)N1c1cccc(C(F)(F)F)c1	-2.6
SMILES	14-3-3g Raf
COc1ccc(OC)c(S(=O)(=O)N(C)Cc2ccccc2)c1	-5.6
Cc1c(C(=O)N2CCC(C)CC2)sc2ncnc(N3CCN(c4ccccc4F)CC3)c12	0.2
Cc1c(NC(=O)c2ccccc2)cc(S(=O)(=O)c2ccc(Cl)cc2)c(O)c1C	-12.2
C=CCSc1nnc2c(n1)OC(c1cccc(O)c1)Nc1ccccc1-2 (stereo not drawn)	-5.2
c1coc(-c2cc(C3CCNCC3)[nH]n2)c1	42.2*
C=CCc1cccc(/C=N/c2ncn[nH]2)c1O	-2.4
COc1ccccc1-n1nnnc1SCc1ccccc1	-1.5
COc1ccc(S(=O)(=O)NCc2ccc(C(=O)NCc3ccc(C)cc3)cc2)cc1	-7.3
CCOC(=O)C(CC(=O)O)N1CCCCC1 (stereo not drawn)	35.5*
Cn1nnc2cc(C(=O)Nc3cccnc3)ccc21	2.5
Cc1ccc(C(C)C)c(OCC(=O)Nc2ccc(S(=O)(=O)N3CCCC3)cc2)c1	-12.2
CC(=O)Nc1cccc(Oc2ccc3c(c2)C(=O)N(c2ccc(C(=O)Oc4ccccc4)cc2)C3=O)c1	-3.4
O=c1oc2ccccc2cc1-c1csc(Nc2ccccc2)n1	2.8
O=C1c2cccc3c(NCCO)ccc(c23)C(=O)N1CCO	8.5
O=C(O)c1ccccc1C1=Nc2ccc(O)cc2Oc2cc(O)ccc21	122.7*
Cc1ccc2cc3cc(C(=O)N4CCN(c5ccc(F)cc5)CC4)oc3nc2c1	67.0*
NC(=O)c1ccc(N2CCCCC2)c(N2C(=O)C3C4C=CC(C4)C3C2=O)c1 (stereo not drawn)	1.6
CCOCCCNc1c(Cc2ccccc2)c(C)c(C#N)c2nc3ccccc3n12	-20.8
CCN(CC)C(=O)C[n+]1ccc(C(N)=O)cc1	-0.5
COc1ccc(C)cc1S(=O)(=O)N1CCN(C(c2ccccc2)c2ccccc2)CC1	0.4
C=CCOc1cccc(C2Nc3ccccc3-c3nnc(SCC=C)nc3O2)c1 (stereo not drawn)	139.7*
O=C(Nc1nnc(-c2ccccc2)o1)c1ccc(F)c(S(=O)(=O)N2CCOCC2)c1	-14.3
O=C(COc1ccc([N+](=O)[O-])cc1)Nc1cccnc1	30.6*
CCN(CC)c1ccc(N=C2C(=O)Nc3ccccc32)cc1	-36.4
CSc1nnc2c(n1)OC(c1ccsc1)Nc1ccccc1-2 (stereo not drawn)	-3.2
O=C(NCCN1CCCC1)c1ccc(N2CCCC2=O)cc1	11.3
O=C1c2ccccc2-c2ccc(Br)c3cccc1c23	-0.5
